Assay [1] is described as follows: NCI Yeast Anticancer Drug Screen. Data for the rad50 strain (AID 155).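 Note: 0% = growth of vehicle-only cultures of the same strain.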 The note with it: S. cerevisiae rad50 strain growth inhibition; at 50.0 µM; hits give high values. The gist of the method:
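Relative growth inhibition (compound vs vehicle) was measured in yeast with a defined repair-gene alteration.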

A short description of assay [2]: NCI Yeast Anticancer Drug Screen. Data for the mec2-1 strain (AID 157). The conditions noted are these: S. cerevisiae mec2-1 strain, at 50.0 µM, hits give high values. The gist of the method:
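Mutant yeast (mec2-1) grown with compound; growth inhibition relative to vehicle control reported.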

A short description of assay [3]: NCI Yeast Anticancer Drug Screen. Data for the sgs1 mgt1 strain (AID 161).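 Note: 0% = growth of cultures given vehicle only.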 The conditions noted are these: S. cerevisiae sgs1 mgt1 strain, at 50.0 µM, hits give high values. The gist of the method: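 Yeast cells carrying a defined DNA-repair defect were exposed to test compounds. Growth inhibition was measured relative to vehicle-treated controls.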
A short description of assay [4]: NCI Yeast Anticancer Drug Screen. Data for the cln2 rad14 strain (AID 165).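 Note: 0% = growth equal to vehicle treated cultures.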 The conditions noted are these: S. cerevisiae cln2 rad14 strain, at 50.0 µM, hits give high values. In short, it runs like this: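 Readout is yeast growth inhibition versus vehicle-treated controls, using a strain with cln2 and rad14 alterations exposed to compound.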
The nature of assay [5]: NCI Yeast Anticancer Drug Screen. Data for the bub3 strain (AID 167). The conditions noted are these: S. cerevisiae bub3 mutant strain, at 50.0 µM, hits give high values. The gist of the method:
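Screening used yeast with an engineered genetic alteration affecting cell cycle control. Compound-exposed cultures were compared with vehicle cultures, and reduced growth was taken as inhibition.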

Assay [6] in a line: NCI Yeast Anticancer Drug Screen. Data for the mlh1 rad18 strain (AID 175). The note with it: S. cerevisiae mlh1 rad18 strain growth inhibition; at 50.0 µM; hits give high values. The gist of the method: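 Genetically defined yeast (DNA repair-deficient) exposed to compounds; growth inhibition determined relative to vehicle.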

About 79,000 compounds went through this panel and 15% of them were active in at least one assay; those are over-represented in the sample as a whole. Values without a mark were called inactive. Activity calls are given as the source filed them. Cut-off read from the data, not from the text of the source: active = growth inhibition above about 70%; inactive = the rest. Where a SMILES comes first, the peptide text is derived from it. [ ]: non-standard residue; d: D form. The star is where a group is joined. ξ: configuration not given here. ξF = NC(Cc1ccccc1)C(=O)O; Cbz = O=C(OCc1ccccc1)*; Aib = CC(C)(N)C(=O)O; NHNH2 = NN*

As to `[Cl][Pt+2][Cl].[NH-]C1CCC1.[NH2-]`, the growth inhibition in assay [1] is 3.25%; in assay [2], -3.5%; in assay [3], -3.85%; in assay [4], 18.4%; in assay [5] it was -16.1%; in assay [6], -66.6%.

With `Cc1cc([N+](=O)[O-])ccc1NS(=O)(=O)c1ccccc1`, the growth inhibition in assay [1] was 24.9%; in assay [2], 39.5%; in assay [3] it was 42.9%; in assay [4], 15.5%; in assay [5], 18.1%; in assay [6] it was 36.6%.

On to `CCNC(=O)NCC`, for which the growth inhibition was -16.4% in assay [1]; -19.4% in assay [2]; -32.7% in assay [3]; -29.2% in assay [4]; -2% in assay [5]; -3.4% in assay [6].

In the case of `NCc1ccccc1`, the growth inhibition in assay [1] was -2.5%; in assay [2], 7.75%; in assay [3] it was -2.2%; in assay [4], -41.4%; in assay [5], -18.9%; in assay [6], -3.85%.

Regarding `CN1C(=O)NC(C)(CCOCc2ccccc2)C1=O` (stereo unspecified), the growth inhibition was 8.85% in assay [1]; 0.45% in assay [2]; 0.25% in assay [3]; -1.25% in assay [4]; 6.65% in assay [5]; 8.65% in assay [6].

`COC(=O)c1cn2ccc3ccccc3c2c1C(=O)OC`: the growth inhibition in assay [1] is -3.95%; in assay [2], 2.15%; in assay [3], 9%; in assay [4], -0.25%; in assay [5], -15.7%; in assay [6], 15.5%.

For the molecule `CC(C)(NC(=O)OCc1ccccc1)C(=O)NC(Cc1ccccc1)C(=O)NN` (stereo unspecified) (Cbz-[Aib]-[ξF]-NHNH2), the growth inhibition is 0.55% in assay [1]; 7.35% in assay [2]; 7% in assay [3]; 20.9% in assay [4]; 15.4% in assay [5]; -20.1% in assay [6].

With `CC(CO)NCc1ccccc1` (stereo unspecified), the growth inhibition in assay [1] was -18.2%; in assay [2] it was -14.9%; in assay [3] it was -1.95%; in assay [4], 3.95%; in assay [5], -29.6%; in assay [6], 3.95%.

Turning to `CC(NC(C)c1ccccc1)c1ccccc1` (stereo unspecified), the growth inhibition was 6.05% in assay [1]; 0.05% in assay [2]; -5.6% in assay [3]; -7.3% in assay [4]; 3.3% in assay [5]; -1.35% in assay [6].

Regarding `CCOc1nc(C(=O)O)cc2ccsc12`, the growth inhibition in assay [1] was 1.15%; in assay [2] it was -6.2%; in assay [3], 5.5%; in assay [4] it was -48.1%; in assay [5], -43.4%; in assay [6] it was 0%.

For the molecule `CCOC(=O)C(=O)Nc1ccccc1OCC`, the growth inhibition is 3.3% in assay [1]; 11.2% in assay [2]; -11.2% in assay [3]; -27.7% in assay [4]; 0.9% in assay [5]; 4.2% in assay [6].

In the case of `CC(=O)Nc1ccc2ccc3ccccc3c2c1`, the growth inhibition in assay [1] was 37%; in assay [2] it was 9.25%; in assay [3] it was 15.8%; in assay [4], -19.1%; in assay [5], -4.35%; in assay [6], 23.7%.

`CC(=O)OCC1OC(n2c3c(cc(C#N)c2=S)CCCCCC3)C(OC(C)=O)C(OC(C)=O)C1OC(C)=O` (stereo unspecified): the growth inhibition in assay [1] is 22.2%; in assay [2], 4.45%; in assay [3], 12.1%; in assay [4] it was -12.8%; in assay [5] it was -4%; in assay [6], 33.4%.

As to `CCOC(=O)C1=CC(C)(C(=O)OCC)Nc2c(nc(SC)[nH]c2=O)N1` (stereo unspecified), the growth inhibition was -30.9% in assay [1]; -24.7% in assay [2]; -14.7% in assay [3]; 9.05% in assay [4]; -11.8% in assay [5]; 2.5% in assay [6].

With `COC1(CCO)CC=CCC1(CCO)OC` (stereo unspecified), the growth inhibition in assay [1] is -2.45%; in assay [2] it was -20.4%; in assay [3] it was -19.3%; in assay [4], 13.3%; in assay [5] it was -19.4%; in assay [6] it was -7.9%.

Consider `Clc1ccc(C2NC(c3ccccc3)c3c(ccc4ccccc34)O2)cc1Cl` (stereo unspecified), for which the growth inhibition was 86.2% (active) in assay [1]; 92.6% (active) in assay [2]; 92.2% (active) in assay [3]; 88.2% (active) in assay [4]; 90.5% (active) in assay [5]; 92.1% (active) in assay [6].

As for `O/N=C/c1ccc(O)c(O)c1`, the growth inhibition in assay [1] was 16.4%; in assay [2], -7.35%; in assay [3], -4.05%; in assay [4] it was -0.7%; in assay [5], 10.8%; in assay [6], 4.75%.

Turning to `Cc1ccc(S(=O)(=O)N/N=C2\CCC3CC3CC\C2=N/NS(=O)(=O)c2ccc(C)cc2)cc1` (stereo unspecified), the growth inhibition in assay [1] is -0.85%; in assay [2], -4.4%; in assay [3], 0.6%; in assay [4], -9.1%; in assay [5] it was -2.7%; in assay [6], -5.75%.

`COc1c2c(c(OC)c3c(=O)c4ccccc4[nH]c13)OCO2`: the growth inhibition was 12.6% in assay [1]; -8.85% in assay [2]; 26.9% in assay [3]; -2.25% in assay [4]; 18.2% in assay [5]; 22.9% in assay [6].

On to `CCCCOCCOC(=O)Nc1cccc(Cl)c1`, for which the growth inhibition in assay [1] was 35%; in assay [2], 30.7%; in assay [3] it was 51.1%; in assay [4] it was -11.6%; in assay [5], -0.3%; in assay [6], 2.15%.

As to `NC(=O)c1ncn(C2OC(CO)C(O)C2O)c1NC=O` (stereo unspecified), the growth inhibition is 1.95% in assay [1]; -3.9% in assay [2]; -2.25% in assay [3]; 7.6% in assay [4]; 9.85% in assay [5]; 17.9% in assay [6].

Values taken from PubChem BioAssay (NCI).
